# A selection: hits, their analogues and other compounds. The true share with any hit is near 2.4%.
# PKD1 kinase inh: blocks activity of human protein kinase D1 | inhibition, % (test concentration not listed) | actives 0.056% (n = 200,000) | Q15139 | AID 797 | PKD1 kinase fluorescence polarization assay; in the data active = inhibition above about 50%
# Redox H2O2 prof: compounds producing H2O2 with reducing agent – biochemical, NIH compound library profiling, artefact control for MLSCN library redox annotation, primary screen | actives 0.03% (n = 200,000) | activation, % at 10 µM | AID 878 | DTT-dependent redox cycling H2O2, phenol red/HRP absorbance; 100% = 100 µM peroxide control, 0% = buffer;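 active = activation of at least 50% relative to the plate's high and low controls in the primary single-dose screen; inactive = activation below 50%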;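 note: compound incubated with DTT at 0.8 mM final as the reducing agent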
# TNF death inh: blocks TNF-alpha induced death of Jurkat FADD-/- cells. activation (protection from cell death), % at 10 µM. AID 463075. actives 0.068% (n = 220,000). Jurkat FADD-/- TNF necroptosis rescue, ATP luminescence, 24 h; 0 = TNF only, 100 = no-TNF cells;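 active = activation, meaning protection from cell death, of at least 50% relative to plate controls; inactive = activation below 50%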;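 note: necroptosis triggered by 40 ng/mL TNF-alpha added together with compound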
# PERK inhibitor: human PERK inhibition, primary cell-based screen; Q9NZJ5; CHO PERK-DD fusion, SEAP luminescence translation reporter; inhibition, % at 5.6 µM; actives 0.17% (n = 220,000); AID 1416;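 active = inhibition above the mean inhibition of all tested compounds plus 3 SD, set separately per screening campaign, cut at about 2.9% in these data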;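 note: PERK kinase domain activated by AP20187 dimerizer at 100 nM; 0% = DMSO with dimerizer and 100% = rapamycin at 8.4 µM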
# WT yeast gro inh: growth inhibition of WT yeast, mitochondrial fusion screen; inhibition, % at 10 µM; actives 2.1% (n = 190,000); mitochondrial fusion phenotypic screen, WT strain; AID 1362; in the data active = inhibition above about 58%; tested in S. cerevisiae
# zVAD death inh: blocks zVAD induced death of L929 cells. actives 0.38% (n = 220,000). L929 zVAD necroptosis rescue, ATP luminescence, 24 h; with zVAD 60 µM. viability rescue, % at 10 µM;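 active = activation, scaled between plate controls, above about 75%, limit read from the data; inactive = activation under that limit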;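 note: 0% = zVAD with DMSO and 100% = DMSO alone without zVAD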
# * hit, by the source's call; . = no result given.
SMILES,PKD1 kinase inh,Redox H2O2 prof,TNF death inh,PERK inhibitor,WT yeast gro inh,zVAD death inh
O=S(=O)(NCCc1csc(-c2ccc(C(F)(F)F)cc2)n1)c1ccc2c(c1)OCCO2,-4,-2,-1,0,74*,0
O=C(Nc1ccccc1)Nc1cc(Cl)cc(Cl)c1,4,0,-1,0,89*,1
COCCn1c(SCC(=O)Nc2ncc(C)s2)nc2sc3c(c2c1=O)CCC3,4,2,-6,-1,32,0
Cc1ccc(NC(=O)C2CCCN2C(=O)NC2CCCCC2)c(C)c1 (stereo not drawn),-13,-4,-1,1,-4,0
Cn1cccc1C(=O)Nc1nc(-c2ccccn2)cs1,-2,3,-15,-1,-1,1
FC(F)Oc1ccc(NC(=S)NCc2ccccc2)cc1,-3,1,-4,1,0,0
OCCN(CCO)CC(O)COc1ccc(C23CC4CC(CC(C4)C2)C3)cc1 (stereo not drawn),1,0,5,0,95*,62
COc1ccc(C=O)cc1CSc1nnc(COc2cccc3cccnc23)o1,7,-1,-1,-1,67*,0
CSC(=S)N/N=C(\C)c1ccccc1,-5,0,0,1,65*,-4
CC(=O)Nc1nc(C)c(-c2csc(Nc3ccc(O)cc3)n2)s1,4,2,1,-1,-30,77*
CCCc1nc2sc3c(c2c(=O)n1NC(=O)c1ccco1)CC(C)(C)OC3,-1,0,1,-1,-12,0
O=C(CNC(=S)N(Cc1ccccc1)Cc1cccnc1)NC1CCCC1,6,-1,1,-1,7,.
O=C(COC(=O)c1cccc(C(=O)OCC(=O)NC2CC2)n1)NC1CC1,0,-2,0,0,-5,2
CCOC(=O)c1[nH]c(C)c(C(=O)N(C)C)c1C,-7,2,-1,1,-11,0
CCCc1cc(-c2nc(-c3ccc(Cl)cc3)cs2)ccn1,-9,-4,-1,1,78*,0
COc1cc(/C=C(\C#N)C(=O)NCC2CCCO2)ccc1OCCC(C)C (stereo not drawn),.,.,-1,-1,.,0
COc1ccc(S(=O)(=O)N2CCCCCC2)cc1C(=O)OCC(=O)NC(N)=O,4,1,-2,-1,-5,0
Cc1nnn(C23CC4CC(CC(CC(=O)Nc5ccc(C)c(C)c5)(C4)C2)C3)n1,1,0,3,0,4,31
Cc1nn(Cc2ccc(Cl)cc2Cl)c(C)c1NC(=O)NC12CC3CC(CC(C3)C1)C2,-1,1,0,-1,68*,0
Cc1cccc[n+]1CC(=O)N1c2ccccc2Sc2ccccc21,-2,0,-1,1,25,1
O=C(c1ccc(Cl)cc1)N1CCC(O)(CSc2ccc(Cl)cc2)CC1,2,-1,-6,0,61*,0
CCC(=O)Nc1ccc2c(c1)C(=O)c1ccccc1C2=O,-6,2,-9,-1,39,49
O=C1c2ccccc2C(=O)N1CCN1CCCCC1,-4,1,-1,0,66*,0
O=C(O)C(Cc1c[nH]c2ccccc12)N1CCS(=O)(=O)CC1 (stereo not drawn),0,-2,0,2,-8,1
N#CCCN(Cc1cccnc1)C(=S)NC(=O)C1CC1,-5,1,0,1,-9,3
COc1ccc(-c2nnc(SCc3nnc(-c4ccc(Cl)cc4)o3)n2-c2ccccc2)cc1,0,1,-2,-1,64*,0
CC1CCN(S(=O)(=O)c2ccc(Oc3ccc([N+](=O)[O-])cc3)cc2)CC1,-13,1,-13,1,61*,0
O=C(Nc1ccc(Cl)cc1)c1csc(Cc2ccccc2)n1,-1,-2,0,1,74*,4
